Experimental findings from PubChem BioAssay AID626 (Vanderbilt High Throughput Screening Facility, 2007) are described below.

Out of some 64,000 compounds screened, about 1,900 (3%) were called active. This excerpt belongs to a sample that is enriched for actives. Unmarked numbers belong to inactive results.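 The calls were made as follows: active = fluorescence rise, raw or as B-score row- and column-corrected plate score, outside the 99.7% band of its plate's samples, either direction; inactive = the rest.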

The experiment deals with Muscarinic acetylcholine receptor M1. The experiment in a line: direct activation of M1 receptor calcium signal – CHO-M1 cells, Fluo-4 calcium, agonist mode, primary screen (AID 626). The conditions noted are these: Fluo-4 calcium fluorescence, at 10 µM, stronger effect = higher value.
With `O=C(CSc1nc2ccccc2o1)N1CCN(c2ccccc2)CC1`, the B-score is -0.706.

As for `CC1(C)CC(O)C(CCC(O)c2ccccc2)C(C)(C)N1` (stereo not drawn), the B-score is 2.64.

Consider `COc1ccc(S(=O)(=O)N2CCN(C(=O)c3cccs3)CC2)cc1OC`, for which the B-score was -1.5.

Take `O=C(CSCc1cccs1)N1CCCC1`: the B-score is 4.57 (active).

With `CC1CCCC(C)N1CCCNC(=O)c1cc2c(=O)n(C)c3ccccc3c2n1C` (stereo not drawn), the B-score was 0.176.

Turning to `CCOC(=O)Nc1ccc2c(c1)N(C(=O)CN1CCN3CCCC3C1)c1ccccc1CC2` (stereo not drawn), the B-score was 0.0902.

Regarding `CC1=NCCN1S(=O)(=O)c1ccc(Br)c(C)c1`, the B-score is 0.66.

Take `O=C1CC(c2ccccc2)CC(O)=C1C=NCCN1CCOCC1` (stereo not drawn): the B-score is -1.61.

In the case of `CCCOc1ccccc1C1CC(=O)Nc2cc3c(cc21)OCO3` (stereo not drawn), the B-score was 4.33 (active).

Take `CC(C)(C)c1cc(CN2CCN(CCC#N)CC2)cc(C(C)(C)C)c1O`: the B-score was 25.1 (active).

For `Cc1ccc(SCCN2C(=O)NC(C)(C)C2=O)cc1`, the B-score was 0.397.

For `O=C(CN1CCOCC1)Nc1ccc(NC(=O)CN2CCOCC2)c(Cl)c1`, the B-score was -0.0117.

With `CCOC(=O)N1CC=C2C(C#N)=C(N)C(C#N)(C#N)[C@H](c3cccs3)[C@H]2C1`, the B-score was 3.8.

Take `CCOC(=O)c1cc2n(c1C)-c1ccccc1C2=O`: the B-score was 0.122.

As to `COCCn1c(CN(Cc2ccccc2)Cc2ccccc2)nc2c1c(=O)n(C)c(=O)n2C`, the B-score is 0.66.

As to `Cc1cccc2cc(C#N)c(N3CCCC3)nc12`, the B-score is 1.26.

Consider `CC(=O)c1c(C)c[nH]c1C`, for which the B-score was 0.323.

Consider `c1ccc(Cc2nn3c(Cn4cnc5ccccc54)nnc3s2)cc1`, for which the B-score is 0.391.

Take `O=C(NCCSc1ccccc1)c1ccco1`: the B-score is 0.47.

Regarding `COC(=O)c1ccc(CSc2ccccc2C)o1`, the B-score is -0.274.

On to `COc1ccc(Nc2oc(-c3ccccc3Cl)nc2C#N)cc1`, for which the B-score is 37.2 (active).

For the compound `COc1ccc(N2CCN(C(=O)CSc3nc4cc(OC)c(OC)cc4cc3C#N)CC2)cc1`, the B-score is -0.487.

As to `CS(=O)(=O)N(Cc1nc2sc3c(c2c(=O)[nH]1)CCCC3)C1CCCCC1`, the B-score is -0.0154.

With `CCOC(=O)C1CCCN(C(=O)c2ccc(CS(=O)(=O)c3ccc(Br)cc3)o2)C1` (stereo not drawn), the B-score is -2.11 (active).

Take `O=C(c1cc(-c2cccs2)on1)N1CCCCC1`: the B-score was 1.09.

Regarding `CC1Cc2ccccc2N1C(=O)CSc1nc2ccccc2o1` (stereo not drawn), the B-score is 0.106.

With `CC1(C)CC(=O)C(C=NCCC2=CCCCC2)=C(O)C1`, the B-score was 0.836.

Regarding `COc1ccccc1N1CCN(C(=O)c2c(-c3c(Cl)cccc3Cl)noc2C)CC1`, the B-score is 4.97 (active).

As to `CCOC(=O)CSc1nc2c(c(=O)n(C)c(=O)n2C)n1Cc1ccccc1F`, the B-score is -0.066.

Take `N#CC1=C(N)Oc2c(sc3ccccc23)C1c1ccco1` (stereo not drawn): the B-score was 52 (active).

In the case of `Cc1nc(CNS(=O)(=O)c2cccnc2)cs1`, the B-score was 0.163.

`N#CCCN1CCN(S(=O)(=O)c2ccc(S(=O)(=O)NC3CC3)cc2)CC1`: the B-score is 0.386.

Regarding `Cn1c(=O)c2c(nc(SCC(=O)Nc3ccccc3N3CCCCC3)n2C)n(C)c1=O`, the B-score is 6.49 (active).

Take `COC(=O)c1ccc(NC(=O)c2ccco2)cc1`: the B-score was -0.218.

Regarding `CC1CCCCN1CC(=O)NCc1ccc2c(c1)OCO2` (stereo not drawn), the B-score was -0.147.

With `CSCCC(NC(=O)c1ccc(=O)n(C)n1)c1nc2ccccc2[nH]1` (stereo not drawn), the B-score was -1.57.

With `O=C(NCCc1ccc2c(c1)OCCO2)c1cc2ccccc2o1`, the B-score is 5.92 (active).

In the case of `COC(=O)c1cn(-c2ccccc2)nc1-c1cccnc1`, the B-score is -1.56.

Consider `O=C(NCCN1CCOCC1)c1c(F)c(F)c(F)c(F)c1F`, for which the B-score was 0.102.

On to `COc1cc(-c2nc(-c3ccncc3)no2)cc(OC)c1OC`, for which the B-score is -0.116.

Regarding `COc1ccccc1NC(=O)C1=C(C)NC2=C(C(=O)CCC2)C1c1ccc(C)o1` (stereo not drawn), the B-score was -0.692.

In the case of `COc1ccc2oc(=O)c(C(=O)O)cc2c1`, the B-score is -0.167.

With `CN(C)CCCNc1c2c(c(C#N)c3nc4ccccc4n13)CCC2`, the B-score was 0.715.

For `O=S(=O)(NCC1CCCO1)c1ccc2ccccc2c1` (stereo not drawn), the B-score was 0.554.

Turning to `N#C/C=C\Oc1ccc(Cl)cc1N`, the B-score was 0.000464.

Take `O=C(Nc1ccccc1)c1cccnc1Nc1ccccc1`: the B-score is 1.29.

Regarding `CCOC(=O)Cn1c(=O)oc2cc(S(=O)(=O)N(C)Cc3ccco3)ccc21`, the B-score is -0.339.

`CCC(C)(C)NC(=O)C(c1cccn1C)N(Cc1ccc(C)cc1)C(=O)Cn1nnc2ccccc21` (stereo not drawn): the B-score is -0.864.

Take `COc1ccc(C(=O)N(Cc2ccc(N(C)C)cc2)C2CCS(=O)(=O)C2)cc1` (stereo not drawn): the B-score is 0.609.

As for `CN(C)/C=C/c1c(C#N)c(=O)ncn1Cc1ccccc1`, the B-score is 1.01.

As to `CCN1CCCC1CNc1ncnc2c1[nH]c1ccc(F)cc12` (stereo not drawn), the B-score was 0.0374.

Turning to `COc1ccc(-c2ccc(-c3noc(-c4ccncc4)n3)c(OC)n2)cc1`, the B-score was -0.565.

With `Nc1ccc(SCCN2C(=O)c3ccccc3C2=O)cc1`, the B-score is 13.8 (active).

Turning to `N/C(=N\c1nc2ccccc2o1)NC(=O)C(Cc1ccccc1)N1C(=O)c2ccccc2C1=O` (stereo not drawn), the B-score was 2.31.

For the compound `CCOC(=O)c1ccccc1NC(=O)CC1Nc2ccccc2NC1=O` (stereo not drawn), the B-score is 14.3 (active).

For `CCOC(=O)c1cc2n(c1N)-c1ccccc1C2=O`, the B-score is 145 (active).

For `COc1ccc(N(C(=O)c2cccnc2)S(=O)(=O)c2ccc3c(c2)n(C)c(=O)n3C)cc1`, the B-score is 3.89 (active).

In the case of `COC(=O)Nc1ncc(CN2C(=O)c3ccccc3C2=O)s1`, the B-score was 0.171.

Take `CN1CCN(S(=O)(=O)c2ccc3[nH]cc(C(=O)O)c(=O)c3c2)CC1`: the B-score is 0.537.

For `CCn1c(CNc2ccc(OC)cc2)nnc1SCC(=O)c1ccc(OC)cc1`, the B-score is 0.245.

Consider `Cc1cccn2c(=O)c3cc(C#N)c(=NC(=O)c4cccnc4)n(CC4CCCO4)c3nc12` (stereo not drawn), for which the B-score is 37.8 (active).

On to `O=C(COc1ccc(Cl)cc1)Nc1ccccc1CO`, for which the B-score is 1.32.

As for `CC(C)(C)n1nnnc1C(c1cccs1)N(Cc1cccnc1)CC1CCCO1` (stereo not drawn), the B-score is 0.0241.

Turning to `O=C(NCc1ccccn1)c1cc2ccccc2oc1=O`, the B-score was -0.243.

`CN(C)c1ccc(NC(=O)c2ccncc2)c2ccccc12`: the B-score was 0.268.

For the compound `Cc1nc2ccccc2c2oc(C(=O)NCC3CCCO3)cc12` (stereo not drawn), the B-score was 2.93 (active).

With `CN1C(=O)c2ccc(NC(=O)C3CCCCC3)cc2C1=O`, the B-score is -1.25.

Take `C=C1c2cc(CC)ccc2NC(=O)N1c1ccc(C)cc1`: the B-score is -1.17.

For the compound `COc1ccc(CCNC(=O)c2ccco2)cc1`, the B-score is 78.9 (active).

`COc1c(F)c(F)c(-c2csc(N)n2)c(F)c1F`: the B-score was -0.0216.

As for `COc1ccc(OC)c(S(=O)(=O)Nc2ccccc2F)c1`, the B-score is -0.55.

For the compound `COc1ccc(CCNC(=O)C2CCN(c3nn4c(=O)cc(C)nc4s3)CC2)cc1OC`, the B-score is 4.73 (active).

As to `Cc1ccc(Cn2ccc(NC(=O)c3cc(C(C)C)on3)n2)cc1`, the B-score was -1.01.

On to `COc1ccc(CCNc2ncnc3nc[nH]c23)cc1OC`, for which the B-score was -0.961.

For the compound `O=C(COC(=O)CCc1c[nH]c(=O)[nH]1)Nc1ccccc1Cl`, the B-score is 2.4 (active).

On to `CCOc1ccc(N2C(=O)CC(N(O)c3ccccc3)C2=O)cc1` (stereo not drawn), for which the B-score is 0.335.

Regarding `Cc1ccc2oc(=O)c3cnn(CC(=O)N4CCCCCC4)c3c2c1`, the B-score was 0.0625.

Consider `O=C(COc1ccccc1)NCc1ccc2c(c1)OCO2`, for which the B-score was 0.038.

`O=C(CCSc1ccccc1)NCCSc1ccccn1`: the B-score is -0.157.

On to `Cc1cc(C)cc(OCc2nnc(SCC(=O)Nc3ccccc3)o2)c1`, for which the B-score was 0.534.

As for `CCCc1cc(=O)[nH]c(SCC(=O)OCc2ccccc2)n1`, the B-score is -0.24.

For `O=C(Nc1ccccc1N1CCN(c2ccccc2)CC1)c1cccc(F)c1`, the B-score is -0.048.

Regarding `Cn1c(C(=O)NCCCN2CCN(c3cccc(Cl)c3)CC2)cc2c(=O)n(C)c3ccccc3c21`, the B-score is -1.68.

`CCn1c(SCCC(C)C)nnc1-c1c[nH]c2ccccc12`: the B-score was 0.584.

Consider `O=C(OCCO)c1cc(Cl)c(C(=O)OCCO)cc1Cl`, for which the B-score is 0.283.

As to `COc1ccccc1NC(=O)CSc1nnc(-c2ccoc2C)n1CCc1ccccc1`, the B-score was 0.464.

For the compound `COc1ccc(Cn2nnc3c(=O)[nH]c(C4CCN(C(=O)c5ccccc5Cl)CC4)nc32)cc1`, the B-score was -0.0421.

In the case of `O=C(c1ccc(=O)[nH]c1)N(Cc1ccco1)C1(C(=O)NC2CCCCC2)CCCCC1`, the B-score was 0.118.

Consider `C/C(Cl)=C\Cn1c(Nc2cccc(C)c2)nc2c1c(=O)n(C)c(=O)n2C`, for which the B-score is 0.177.

As to `COc1ccc(N(CC(=O)NC(C)(C)C)C(=O)c2ccco2)cc1`, the B-score was 3.36 (active).

In the case of `COc1cc2c(cc1NC(=O)CN1CCN(S(=O)(=O)c3ccc(F)cc3)CC1)oc1ccccc12`, the B-score is -1.04.

With `Cc1cc(C)n(C(=O)c2ccc(C)c(S(=O)(=O)N3CCOCC3)c2)n1`, the B-score is -0.672.

Consider `O=C(CN1CCN(c2nc(-c3ccccc3)cs2)CC1)NCc1ccc2c(c1)OCO2`, for which the B-score is -0.269.

With `CCC(=O)N1c2ccc(S(=O)(=O)CCC(=O)N3CCN(c4ccccc4)CC3)cc2CC1C` (stereo not drawn), the B-score is -2.01.

In the case of `O=C(CN(Cc1ccccc1)C(=O)c1ccc2c(c1)OCCO2)NCc1ccc2c(c1)OCO2`, the B-score was 0.89.

For the compound `CC(=O)NC1CC2CCCC(C1)N2CC(=O)Nc1ccccc1` (stereo not drawn), the B-score was -1.24.

Consider `CCOC(=O)[C@H]1CCC[C@@H](NS(=O)(=O)c2ccc(NC(C)=O)cc2)C1`, for which the B-score is -0.507.

`CCOC(=O)C1CCCN(C(=O)c2cncc(Br)c2)C1` (stereo not drawn): the B-score was -0.115.
